Test results as given in PubChem BioAssay AID485344 (National Center for Advancing Translational Sciences (NCATS), 2010).
Hit rate of the full screen: of about 340,000 compounds, about 6,900 (2%) were called active. What follows is part of a selection rich in actives, with near analogues and random picks from the rest. A number with no mark means an inactive call. No stated cut-off is given here; in the data, active means inhibition above about 30%; inactive means below that, where a call was filed.

Each molecule was assayed against D(2) dopamine receptor (Homo sapiens) (UniProt P14416) (assay: HTS Assay for Allosteric Antagonists of the Human D2 Dopamine Receptor: Primary Screen for Antagonists). Settings: HEK293 TREx D2 cells, calcium flux, dopamine EC80; at 10 µM; active compounds read high.
Chain of D(2) dopamine receptor (Homo sapiens) (P14416 whole entry, looked up): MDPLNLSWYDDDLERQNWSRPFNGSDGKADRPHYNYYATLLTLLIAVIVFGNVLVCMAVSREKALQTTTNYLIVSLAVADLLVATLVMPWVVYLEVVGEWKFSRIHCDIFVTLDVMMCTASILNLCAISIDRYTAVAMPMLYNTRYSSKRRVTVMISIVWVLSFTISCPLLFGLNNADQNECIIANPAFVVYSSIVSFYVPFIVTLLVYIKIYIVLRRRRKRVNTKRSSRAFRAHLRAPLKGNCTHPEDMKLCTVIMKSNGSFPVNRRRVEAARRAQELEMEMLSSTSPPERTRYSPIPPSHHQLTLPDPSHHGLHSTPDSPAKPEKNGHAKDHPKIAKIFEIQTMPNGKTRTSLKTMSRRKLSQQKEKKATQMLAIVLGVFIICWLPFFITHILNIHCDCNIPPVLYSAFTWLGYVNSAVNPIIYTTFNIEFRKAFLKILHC
Procedure, shortened: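 Calcium flux kinetic readout in an inducible HEK293 TREx D2 line plated overnight at 30 C. After 180 s compound exposure, an EC80 dopamine challenge follows with another 180 s kinetic read to detect antagonism.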
Further: 0% is about no effect.

| SMILES | inhibition |
| --- | --- |
| Cc1nnc(SCC(=O)NNC(=O)c2ccc(Cl)cc2)n1CC1CCCO1 (stereo not drawn) | -10.1% |
| CCN(CC(=O)Nc1ccc(NC(C)=O)cc1)C(=O)CSC(=S)N1CCCC1 | 12.7% |
| O=C(NNC(=S)NCc1ccco1)C(c1ccccc1)c1ccccc1 | -2.47% |
| Cc1ccc(Cl)cc1NC(=O)COC(=O)C1CCCCC1 | -6.03% |
| COc1ccc(NC(=O)CN(C)C(=O)c2cc(C3CC3)nn2-c2ccccc2)cc1 | 39.5% (active) |
| Cn1c(SCC(=O)Nc2ccc(Br)cc2F)nnc1-c1ccco1 | 31% (active) |
| Cc1ccc(NC(=O)CCC(=O)N2CCC(c3ccccc3)=N2)cc1S(=O)(=O)N1CCCCC1 | -6.66% |
| Cc1ccc(C(=O)OCC(=O)Nc2ccc(Cl)cn2)cc1S(=O)(=O)N1CCOCC1 | -15.2% |
| Cc1ccc(NC(=O)Cn2c(C)csc2=O)cc1 | -14.9% |
| CC(Oc1ccc(Br)cc1)C(=O)NC1CCCCCC1 (stereo not drawn) | -1.39% |
| Cn1nnnc1SCC(=O)Nc1nc2ccccc2s1 | 5.01% |
| O=C(NC(=S)N1CCN(Cc2ccccc2)CC1)c1ccccc1 | 31.2% (active) |
| O=C(CO/N=C/c1ccc(OC(F)F)cc1)NCc1ccc(F)cc1 | 4.16% |
| Clc1ccc(C[n+]2cc(-c3ccc(Cl)cc3)n3c2CCC3)cc1 | 44.4% (active) |
| Cc1ccc(CNC(=O)c2cc(-c3ccccc3C)n(CC3CC(c4cccc([N+](=O)[O-])c4)=NO3)n2)cc1 (stereo not drawn) | 6.93% |
| Cc1cccc(C(=O)OC(C)CN2CCCC2)c1 (stereo not drawn) | -14% |
| COc1ccc(CCNC(=O)COc2ccc3c(c2)OCO3)cc1 | -6.03% |
| CCCCc1ccc(NC(=O)CN2C(=O)NC(Cc3ccccc3)C2=O)cc1 (stereo not drawn) | 16.7% |
| Cc1cccc(C)c1OCC(O)CN1CCCCC1 (stereo not drawn) | 13.3% |
| COc1ccc(CCNC(=O)COC(=O)Cc2cccc(F)c2)cc1 | 6.51% |
| Cc1nnc(SCC(N)=O)n1CC1CCCO1 (stereo not drawn) | 32.8% (active) |
| NC(=O)CSc1c[nH]c2ccccc12 | -9.76% |
| CN(C)S(=O)(=O)c1ccc(C(=O)NCC2(N3CCOCC3)CCCCC2)cc1 | 8.22% |
| CCn1cc(C(=O)N2CCN(C3CCCCC3)CC2)c2cc(OC)c(OC)cc2c1=O | 2.69% |

| SMILES | inhibition |
| --- | --- |
| Cc1ccc(S(=O)(=O)N2CCCCC2)cc1NC(=O)[C@@H]1CCCN1C(=O)c1cccs1 | -14.3% |
| OC(CNCCc1ccc(Cl)cc1Cl)COc1ccccc1 (stereo not drawn) | -28.1% |
| O=C(CCCNS(=O)(=O)c1cccc2nsnc12)NCCN1CCN(c2ccccc2F)CC1 | 78.8% (active) |
| CCCc1nc2ccccc2c(C(=O)OCc2nnc(-c3cc(OC)c(OC)c(OC)c3)o2)c1CC | 38% (active) |
| Cc1ccc(S(=O)(=O)Nc2nc(CN3CCOCC3)nc3sc(C)c(C)c23)cc1 | -2.97% |
| COc1cc(C(=O)NC2CCN(Cc3ccccc3)CC2)cc(Cl)c1OC(C)C | 47.6% (active) |
| Cc1cnc(NC(=O)CSc2nnc(-c3ccccc3)n2Cc2ccccc2)s1 | 8.7% |
| CN(C(=O)COC(=O)c1cc(=O)[nH]c2ccccc12)C1CCCCC1 | 6.97% |
| CCN1CCCC1Cn1cnc2c([nH]c3cc(OC)ccc32)c1=O (stereo not drawn) | 24.3% |
| CC1CCCN(CCOCCOc2ccccc2-c2ccccc2)C1 (stereo not drawn) | 80.4% (active) |
| Cc1ccc(F)cc1NC(=O)CSCc1c(C)noc1C | 13.7% |
| CCc1noc(C)c1C(=O)N1CCN(S(=O)(=O)c2cccc(C(F)(F)F)c2)CC1 | -22.3% |
| Cc1ccccc1C(=O)NC(=S)Nc1ccc(N2CCN(C(=O)c3ccccc3)CC2)cc1 | -1.88% |
| CCc1ccccc1OCC(=O)Nc1ccc(C)c(S(=O)(=O)N2CCCCCC2)c1 | -4.67% |
| CC(C(=O)NC1CCCC1)N1CCN(S(=O)(=O)c2ccccc2Cl)CC1 (stereo not drawn) | 10.1% |
| COc1ccc(-c2nn(-c3ccccc3)cc2C(=O)Nc2nc(CC(C)=O)ns2)cc1 | 13.1% |
| O=C(Cc1cc(=O)[nH][nH]1)N/N=C/c1ccccc1[N+](=O)[O-] | 11.1% |
| CCCCn1c(N)c(N(CCC(C)C)C(=O)COC(=O)c2ccc(CC)cc2)c(=O)[nH]c1=O | -24% |
| COc1ccc(Cc2nnc(NC(=O)c3cc(OC)c(OC)c(OC)c3)s2)cc1OC | 34.9% (active) |
| CCCC1C(=O)N2C(N(C)C)=Nc3ccc(C)cc3N2C1=O (stereo not drawn) | -7.75% |
| CCCCN(C(=O)C1CCC1)c1c(N)n(Cc2ccccc2)c(=O)[nH]c1=O | -6.33% |
| COc1ccc(CN2CC(C(=O)NC3CCCCC3)CC2=O)cc1 (stereo not drawn) | 9.38% |
| CC1CCCN(CC(=O)Nc2cc(Cl)ccc2Oc2ccccc2)C1 (stereo not drawn) | -9.74% |
| CC(CN1CCOCC1)OC(=O)c1ccc(C(C)(C)C)cc1 (stereo not drawn) | 70.8% (active) |

| SMILES | inhibition |
| --- | --- |
| CN(CC(=O)NC1CCCCC1)S(=O)(=O)c1ccc(Br)s1 | 3.02% |
| COC(=O)Cc1ccc(OCC(=O)NC2CCCC2)cc1 | 0.938% |
| Nn1c(SCC(=O)NC2CCCC2)nnc1-c1ccccc1F | -13.5% |
| CCC(C)(C)NC(=O)CN(C(=O)C(=O)Nc1ccc2c(c1)OCCO2)C(C)(C)CC | -4.87% |
| CCOc1ccc(NC(=O)CN(C)C(=O)Cn2c(=O)cnc3ccccc32)cc1OCC | 6.33% |
| O=C(O)CN1c2cccc3cccc(c23)S1(=O)=O | 14.3% |
| CC(C)C[C@H](NC(=O)C1CCC(CNC(=O)[C@@H]2CCCN2C(=O)OC(C)(C)C)CC1)C(=O)O (stereo partly drawn) | -15.8% |
| Nn1c(SCC(=O)Nc2nccs2)nnc1-c1ccco1 | 3.93% |
| O=C(CNS(=O)(=O)c1ccc2c(c1)OCCCO2)N1CCN(c2ccc(F)cc2)CC1 | -12.5% |
| CCOc1ccc2oc(C(=O)N(CC)CC(=O)Nc3ccc(NC(C)=O)cc3)c(C)c2c1 | -21.5% |
| CCN1CCCC1CNC(=O)c1cc2c(=O)n(C)c3ccccc3c2n1C (stereo not drawn) | -1.94% |
| O=C(COc1ccc([N+](=O)[O-])cc1)Nc1ccc(N2CCCC2)cc1 | -10.9% |
| COc1cccc(N2CC(NC(=O)c3ccc4ccccc4c3)CC2=O)c1 (stereo not drawn) | 34.4% (active) |
| CNS(=O)(=O)c1cccc(C(=O)OCC(=O)N2c3ccccc3NC(=O)C2(C)C)c1 | -3.21% |
| O=S(=O)(NCCCN1CCOCC1)c1ccc(F)c(Cl)c1 | 26.5% |
| Cc1ccc(S(=O)(=O)Cc2cc(-c3ccc(Cl)cc3)no2)cc1 | -17% |
| CCCn1nc(C(=O)NNC(=O)CSCC(=O)Nc2cc(C)on2)c2ccccc2c1=O | 5.99% |
| Cc1cccc(-n2c(Cc3cc(=O)[nH]c(=O)[nH]3)nnc2SC(C)C)c1 | -16% |
| CC(=O)c1cccc(NC(=O)c2cc(C)nn2-c2ccccc2)c1 | -7.81% |
| Cc1ccc(Cl)c(OCC(=O)N2CCc3ccccc3C2)c1 | 2.48% |
| CC1CCCCC12NC(=O)N(CC(=O)Nc1ccc(S(=O)(=O)Nc3ncccn3)cc1)C2=O (stereo not drawn) | 14.7% |
| OCCNCCOc1ccc(Cl)c(Cl)c1 | 33.4% (active) |
| CCOC(=O)CN(Cc1ccc(OC)c(OC)c1)S(=O)(=O)c1ccc(OC)cc1 | -14% |
| O=C(Cc1csc(Nc2nc(=S)[nH]c3ccccc23)n1)NCCCN1CCN(c2cccc(Cl)c2)CC1 | 69.4% (active) |

| SMILES | inhibition |
| --- | --- |
| O=C(COC(=O)c1cc(S(=O)(=O)N2CCOCC2)ccc1Cl)NCCc1ccccc1 | -3.61% |
| COc1ccc(Cn2c(=S)[nH]c3cc(C(=O)NCCCN4CCOCC4)ccc3c2=O)cc1 | 35.6% (active) |
| CS(=O)(=O)c1ccc(Cl)c(NC(=O)COC(=O)c2ncc(Cl)c(Cl)c2Cl)c1 | -16.5% |
| O=C(Nc1cccc(NC(=O)c2ccccc2[N+](=O)[O-])c1)c1ccccc1Cl | 3.86% |
| O=C(C1CCC1)N1CCN(S(=O)(=O)c2ccc([N+](=O)[O-])cc2)CC1 | -8.41% |
| COc1ccc(CCC(C)N2CCc3ccccc3C2)cc1 (stereo not drawn) | 55% (active) |
| CCOC(=O)CCCN1CC(O)=C(c2nc3ccccc3s2)C1=N | 15.9% |
| CCS(=O)(=O)N1CCC(C(=O)N2CCN(c3ccccc3)CC2)CC1 | -2.98% |
| O=C(Nc1ccon1)c1cccc(Cl)c1 | 18.9% |
| Cn1c(=O)c2ccccc2n(CC(=O)Nc2ccc3c(c2)OCCO3)c1=O | 0.133% |
| COc1ccc(Cl)cc1NC(=O)CN(C)C(=O)c1ccc2n[nH]nc2c1 | -5.47% |
| CCOC(=O)C1CCCN(Cc2nc(N)nc(Nc3ccc(C)cc3)n2)C1 (stereo not drawn) | 12.9% |
| O=C(COc1coc(CN2CCN(c3ccccc3)CC2)cc1=O)Nc1ccccc1F | 16.7% |
| CC(C)(CNC(=O)CNC(=O)C1CCCCC1)N1CCOCC1 | -45.4% |
| CCCCCCSc1ccc([C@@H]2[C@@H]3C(=O)N(CC)C(=O)[C@@H]3[C@]3(C(=O)OC)CCCCN23)cc1OC | 6.12% |
| CC(C)CCN1CCN(C/C=C/c2ccco2)CC1CCO (stereo not drawn) | -9.65% |
| CC(C)C(=O)Nc1cccc(NC(=O)c2ccc([N+](=O)[O-])cc2Cl)c1 | 39.3% (active) |
| C[C@@H]1NC(=O)[C@@]2(C)[C@@H](c3ccccc3)[C@H]3COc4ccccc4[C@@H]3N2C1=O | -7.78% |
| COc1cccc(OCC(O)CN2CCN(CCO)CC2)c1 (stereo not drawn) | -3.18% |
| CCOC(=O)CNC(=O)CSc1nnc(COc2ccc(Cl)cc2)n1CC | 32.9% (active) |
| CCN1CCN(C(=O)Cn2nc(C)n3c(cc4c(OC)cccc43)c2=O)CC1 | 35.3% (active) |
